Eight compounds from PubChem BioAssay (NCI) can be followed below.

The structures appear in SMILES notation. About 83,000 compounds went through this panel and 20% of them were active in at least one assay; those are over-represented in the sample as a whole.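 Results are percent growth after 48 hours of single-concentration exposure. 100 means growth as in untreated cells, lower positive values show inhibition; negative values down to -100 show cell death.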 Values without a mark were called inactive. Active and inactive are the calls of the source. The calls were made as follows: active = growth percent below 10; inactive = the rest.

Some test systems named below: NCI-H23 lung; NCI-H226 lung; NCI-H322M lung; HOP-62 NSCLC; NCI-H460 lung; NCI-H522 lung; A549/ATCC NSCLC; 786-0 renal; COLO 205 colon; DU-145 prostate; MALME-3M melanoma; MDA-MB-231 breast; RXF 393 renal; SF-268 CNS; SF-295 CNS; SF-539 CNS; UACC-257 melanoma; M14 melanoma.
What all share (assay): NCI-60 one-dose screen, 48 h (100 = growth as untreated, 0 = no growth, -100 = all killed)
Holding throughout (settings): 10 µM unless noted

For the compound `CC1=CCC2C1CC=C(C)C(CC[C@H]1[C@@](C)(O)CCC3OC(C)(C)[C@H](OC(=O)c4ccccc4)CC[C@@]31C)C2(C)C` (some centres undefined), the growth in the assay on NCI-H23 lung is 65.2%; in the assay with NCI-H226 lung it was 72.9%; with NCI-H322M lung it was 96.3%; in the assay on HOP-62 NSCLC, 86%; with NCI-H460 lung, 97.1%; in the assay with NCI-H522 lung, 67.8%. Also, the growth is 78.7% in the assay with A549/ATCC NSCLC; 70.9% in the assay with 786-0 renal; 112% in the assay on COLO 205 colon; 106% with DU-145 prostate; 111% in the assay with MALME-3M melanoma; 88% in the assay with MDA-MB-231 breast. The growth in the assay on RXF 393 renal was 69.8%; with SF-268 CNS, 93.6%; with SF-295 CNS, 84.7%; in the assay on SF-539 CNS, 99.1%; in the assay on UACC-257 melanoma, 81.3%; with M14 melanoma, 90.1%.

As to `CSc1ccc(/C=C2\C=C(CC(=O)NCc3ccc(C(=O)c4ccccc4)cc3)c3cc(F)ccc32)cc1`, the growth in the assay with NCI-H23 lung was -23.2% (active); in the assay on NCI-H226 lung, -40.8% (active); in the assay with NCI-H322M lung it was 39.4%; in the assay on HOP-62 NSCLC, -7.82% (active); with NCI-H460 lung, -43.7% (active); in the assay with NCI-H522 lung, -38.5% (active). The growth in the assay on A549/ATCC NSCLC is -0.932% (active); in the assay with 786-0 renal, -25.7% (active); in the assay with COLO 205 colon, -75.6% (active); in the assay on DU-145 prostate, -34.3% (active); in the assay on MALME-3M melanoma, 49.3%; with MDA-MB-231 breast, -7.54% (active). The growth is -34.1% (active) with RXF 393 renal; 1.28% (active) in the assay on SF-268 CNS; -20.2% (active) in the assay on SF-295 CNS; -36.2% (active) with SF-539 CNS; 55.2% with UACC-257 melanoma; -33.2% (active) with M14 melanoma.

For the compound `COc1ccccc1CNCCCN1C(=O)c2ccc3c4c(ccc(c24)C1=O)C(=O)N(CCCNCCCN)C3=O`, the growth with NCI-H23 lung was -63.4% (active); with NCI-H226 lung it was 38.7%; in the assay with NCI-H322M lung, 1.95% (active); with HOP-62 NSCLC, 11.6%; with NCI-H460 lung, -26.5% (active); in the assay on NCI-H522 lung, -75.6% (active). For the same compound, the growth in the assay with A549/ATCC NSCLC is 9.81% (active); in the assay with 786-0 renal, 11%; with COLO 205 colon, -87.8% (active); with DU-145 prostate, -1.55% (active); in the assay with MALME-3M melanoma, -41.9% (active); in the assay on MDA-MB-231 breast, 12.2%. Besides, the growth is -36.9% (active) with RXF 393 renal; -0.397% (active) in the assay with SF-268 CNS; 14.5% in the assay on SF-295 CNS; 8.47% (active) with SF-539 CNS; -74.4% (active) with UACC-257 melanoma; -44.1% (active) in the assay with M14 melanoma.

For the compound `CCCCCCCCOC(=O)C(C)OC(=O)OCCOCCOC(=O)OC(C)C(=O)OCCCCCCCC` (centres undefined), the growth with NCI-H23 lung is 113%; in the assay on NCI-H226 lung, 102%; in the assay with NCI-H322M lung, 92.4%; with HOP-62 NSCLC, 105%; in the assay with NCI-H460 lung it was 107%; in the assay with NCI-H522 lung it was 114%. Further, the growth in the assay on A549/ATCC NSCLC is 102%; in the assay with 786-0 renal it was 104%; in the assay on COLO 205 colon, 119%; with DU-145 prostate, 104%; in the assay with MALME-3M melanoma, 89.3%; in the assay on MDA-MB-231 breast it was 107%. Also, the growth in the assay with RXF 393 renal was 110%; in the assay on SF-268 CNS it was 103%; with SF-295 CNS it was 93.6%; in the assay on SF-539 CNS it was 109%; with UACC-257 melanoma it was 107%; in the assay on M14 melanoma, 96.5%.

For the compound `Nc1c(Br)cc2c(c1Br)Cc1cc(Cl)ccc1-2`, the growth in the assay with NCI-H23 lung is 89.2%; in the assay with NCI-H226 lung it was 78.6%; with NCI-H322M lung, 89.2%; with HOP-62 NSCLC, 83.4%; with NCI-H460 lung, 99.7%; in the assay with NCI-H522 lung, 102%. The growth in the assay on A549/ATCC NSCLC was 95.8%; in the assay with 786-0 renal, 108%; in the assay with COLO 205 colon, 106%; with DU-145 prostate, 112%; in the assay with MALME-3M melanoma, 109%; in the assay with MDA-MB-231 breast, 70%. For the same compound, the growth in the assay with RXF 393 renal is 106%; in the assay with SF-268 CNS it was 107%; in the assay with SF-295 CNS, 87.8%; in the assay on SF-539 CNS it was 89.5%; in the assay with UACC-257 melanoma it was 111%; with M14 melanoma, 106%.

For `O=C1OCC2=C1C(c1ccccc1)c1cc3c(cc1N2CCO)CCC3` (centres undefined), the growth in the assay with NCI-H23 lung was -0.519% (active); in the assay with NCI-H226 lung it was 27%; in the assay on NCI-H322M lung, 34.2%; in the assay on HOP-62 NSCLC it was 20.9%; in the assay on NCI-H460 lung it was -37.3% (active); with NCI-H522 lung, -31.4% (active). Moreover, the growth with A549/ATCC NSCLC was 34.6%; in the assay with 786-0 renal, 8.65% (active); in the assay with COLO 205 colon, -81.7% (active); in the assay with DU-145 prostate, 2.03% (active); in the assay on MALME-3M melanoma it was 50.2%; in the assay on MDA-MB-231 breast, 16.4%. Moreover, the growth with RXF 393 renal is 11%; with SF-268 CNS, 39.2%; in the assay with SF-295 CNS, -21.8% (active); in the assay on SF-539 CNS, -50.5% (active); in the assay on UACC-257 melanoma, 61.7%; in the assay on M14 melanoma, -15.1% (active).

Regarding `CCOC(=O)c1cnc(SCC)nc1SC#N`, the growth was 94.6% in the assay on NCI-H23 lung; 142% in the assay on NCI-H226 lung; 103% in the assay on NCI-H322M lung; 121% in the assay on HOP-62 NSCLC; 115% in the assay with NCI-H460 lung; 31.8% in the assay on NCI-H522 lung. Besides, the growth is 101% with A549/ATCC NSCLC; 101% in the assay with 786-0 renal; 82.1% with COLO 205 colon; 103% with DU-145 prostate; 97.7% in the assay with MALME-3M melanoma; 98.2% in the assay on MDA-MB-231 breast. Moreover, the growth with RXF 393 renal is 173%; in the assay on SF-268 CNS it was 103%; in the assay on SF-295 CNS, 106%; with SF-539 CNS it was 89.2%; with UACC-257 melanoma, 92.6%; in the assay with M14 melanoma, 84.7%.

As to `Cc1ccc2c(C)c3c(ccc4ccccc43)c[n+]2c1`, the growth is 53.8% with NCI-H23 lung; 83.7% in the assay with NCI-H226 lung; 86.5% with NCI-H322M lung; 45.7% in the assay with HOP-62 NSCLC; 74.3% in the assay with NCI-H460 lung; 74.2% with NCI-H522 lung. The growth with A549/ATCC NSCLC is 41.7%; in the assay on 786-0 renal it was 70.3%; in the assay with COLO 205 colon it was 91.5%; in the assay on DU-145 prostate, 85%; with MALME-3M melanoma, -8.06% (active); with MDA-MB-231 breast, 72.7%. The growth with RXF 393 renal is 104%; in the assay with SF-268 CNS it was 31.5%; in the assay with SF-295 CNS, 36.4%; in the assay with SF-539 CNS it was 72.8%; with UACC-257 melanoma, 69.2%; in the assay on M14 melanoma, 89%.
